Compounds with a hit are over-represented: about 7.2% of the library has one in this group of screens.
SNCA expr inhib – SNCA gene expression inhibition; 140,000 compounds, 0.17% hits; Potency, µM (doses to about 57.2 µM), without a hit: top-dose activity change, negative = inhibition, hits mostly inhibitors; HEK-293 SNCA-luciferase knock-in, luminescence, 24 h;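 further: plate controls were DMSO cells for no effect and cell-free wells for full effect; nearly all actives have a fitted effect of over 45% in size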
SNCA viab count – cell viability loss counter-screen. AID 1671193. 150,000 compounds, 0.12% hits. HEK-293-SNCA-luc viability, GF-AFC fluorescence, 24 h. Potency, µM (titrated, usually from 57.1 µM), for the others: at the highest dose activity change, negative = cytotoxicity, hits mostly cytotoxic;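 further: 0% = DMSO-treated cells and -100% = medium-only wells without cells; nearly all actives have a fitted effect of over 30% in size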
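HEK-293-SNCA-luc cells (1500/well) plated 24 h, then exposed 24 h to a dilution series; GF-AFC added 30 min at 37C, fluorescence 405/540 nm; normalised to medium-only and DMSO wells, Hill fit.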
hNpr1 antagonist – blocks ANP-stimulated signaling of human Npr1 receptor; Potency, µM (doses to about 46.3 µM), for the others: at the top dose activity change, negative = inhibition, hits mostly inhibitors; HEK293 hNpr1 GloSensor cGMP, ANP-stimulated luminescence; 76,000 compounds, 1.6% hits; P16066; calls by dose curve; further: nearly all actives have a fitted effect of over 60% in size
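Compound pre-incubated 30 min at room temperature on GloSensor-loaded HEK293 cells stably carrying hNpr1 and the pGS-40F cGMP biosensor. Stimulation uses hNppA at 0.1 nM final; luminescence is taken at baseline and 20 min post-agonist.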
HEK cytotox – kills HEK 293 cells; HEK 293 viability, ATP luminescence (CellTiter-Glo), 48-72 h; Potency, µM (doses to about 115 µM), for inactives: at the highest dose activity change, negative = cytotoxicity, usual class: inhibitors; 94,000 compounds, 6.6% hits; AID 1345083; further: nearly all actives have a fitted effect of over 60% in size
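ATP-coupled CellTiter-Glo luminescence served as viability read-out, recorded 10 min after reagent addition at room temperature. HEK 293 cells, 250 cells/well, had been incubated with pintool-transferred compound for 48 or 72 hr at 37 degree Celsius.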
NIH3T3 tox – cytotoxic compounds in NIH 3T3 cells; 94,000 compounds, 4.3% hits; NIH 3T3 viability, CellTiter-Glo ATP luminescence, 48-72 h; Potency, µM (series often up to 96.7 µM), for inactives: top-dose activity change, negative = cytotoxicity, actives largely listed as inhibitors; further: nearly all actives have a fitted effect of over 55% in size
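First NIH 3T3 cells are plated at 400 cells/well; next compound is pinned in; then plates incubate 48 or 72 hr at 37 °C; finally CellTiter-Glo is added and luminescence read after 10 min.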
FLuc inh – Photinus pyralis luciferase inhibition; 76,000 compounds, 2.5% hits; AID 1347043; Potency, µM (top dose mostly 115 µM), most hits filed as inhibitors; purified P. pyralis luciferase, luminescence, biochemical; further: nearly all actives have a fitted effect of over 65% in size
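Inhibitors were tested against purified firefly luciferase in a biochemical, low-substrate format (both substrates at 10uM) and luminescence measured with a CCD imager.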
Starred values were filed as active, the others as inactive; i = inactive; ? = inconclusive; . = not tested or not shown; [ ] = dose if it differs, or a comment. Unless noted, the call rests on the fitted dose curve; in most records, active means well fitted curve in the direction sought with a large enough effect; inconclusive means small, poorly fitted or top-dose-only effect, or another doubt; inactive means no such curve, though single readings can be large; an effect the other way counts as inactive or inconclusive. Unless noted, on the % scale 0 is the no-effect control and ±100 the full control effect; potency means the concentration at half of the fitted maximal effect.

SMILES	SNCA expr inhib	SNCA viab count	hNpr1 antagonist	HEK cytotox	NIH3T3 tox	FLuc inh
CC1=C[C@@H](CNS(=O)(=O)c2ccccc2)[C@H](C(C)C)C[C@H]1Cc1nc2ccncc2[nH]1	?	?	-23%[70.6 µM]	71µM*	79µM*	i
CN(C)c1ccc(CN2CCC3(C2)C(=O)N(Cc2ccccc2)c2ccccc23)cc1 (configuration not stated)	20%	-21%	-11%	35µM*	?	i
Cc1cc(-c2nc3ccncc3[nH]2)c(C)o1	94%[87.6 µM]	-7%[87.6 µM]	0%[70.6 µM]	?	?	45µM*
COc1cccc(-c2cc3c(=O)n(CCNC(=O)Cc4cccs4)ccn3n2)c1	26%	-8%	-15%	?	-28%	16µM*
CC#CCn1cc2c3c(cccc31)[C@H](CC(C)C)N[C@H](C(=O)N1CCOCC1)C2	-28%[87.6 µM]	-19%[87.6 µM]	7%[70.6 µM]	?	?	i
C=C1CC2OC(=O)C(COC)C2C(OC(=O)/C(C)=C\C)CC2(C)OC1=CC2=O (configuration not stated)	.	-33%	.	.	.	.
CCn1cc(-c2cc3c(cn2)CN(Cc2ccncc2)CCN3)cn1	-8%[87.6 µM]	2%[87.6 µM]	-1%[70.6 µM]	?	-37%[138 µM]	?
COCC(=O)N1CCCC(C(=O)N2CCC(N3CCCC3=O)CC2)C1 (configuration not stated)	-4%	7%	.	-2%	i	.
Cc1ccc([C@@H]2CN(C(=O)c3c(-c4ccccc4)noc3C)C[C@H]2N(C)C)cc1	-2%	-3%	-30%	?	?	i
CC(=O)N1CCc2nn(CC(=O)Nc3ccc(F)c(F)c3)c(=O)cc2C1	12%	0%	3%	13%	i	i
CCCCNC(=O)CCCN1C(=O)COc2ccc(C(C)(C)CC)cc21	?	?	-1%	45µM*	?	i
Cc1noc([C@H]2CCN(Cc3cc(F)cc(F)c3)C[C@H]2NC(=O)C2CC2)n1	?	-23%	1%	28µM*	?	i
COc1ccc(-c2cc(C(=O)NCC(C)C)c3c(C4CCCN4)nn(C)c3n2)cc1 (configuration not stated)	11%	-11%	.	?	32µM*	.
O=C(Cc1ccccc1)N1CCC2(Cc3ccccc3NC2=O)C1 (configuration not stated)	8%[87.6 µM]	6%[87.6 µM]	-5%[70.6 µM]	100µM*	-24%[138 µM]	i
CC(=O)c1ccc(NC(=O)O[C@@H]2CO[C@H]3[C@@H]2OC[C@@H]3NC(=O)C2CC2)cc1	0%[87.6 µM]	1%[87.6 µM]	6%[70.6 µM]	-6%[172 µM]	-4%[174 µM]	i
Cc1cccc(C(=O)N2CCC3(CC2)CCC(O)(CN(C)C)CC3)c1	16%	-1%	.	-15%	-23%	.
COc1ccc(C(=O)Nc2cccc(-c3nnc4n3CCCC4)c2)cc1F	4%	2%	-4%	-4%	-8%	?
COc1cc(F)ccc1-c1cc2c(ccn2Cc2ccncc2)c(N2CCOCC2)n1	-19%[87.6 µM]	0%[87.6 µM]	-10%[70.6 µM]	79µM*	?	i
c1ccc(-c2nnc3ccc(Nc4ccc(N5CCOCC5)cc4)nn23)nc1	50%[87.6 µM]	-7%[87.6 µM]	-5%[70.6 µM]	63µM*	?	?
CC(C)OC(=O)N1CCC(Oc2ccc3c(cnn3CCC(=O)O)c2)CC1	-15%[87.6 µM]	1%[87.6 µM]	1%[70.6 µM]	4%[172 µM]	?	i
Cc1ccc(CC(=O)N2CCC3(CC2)N=C(c2ccc(C)cc2)NO3)cc1	-3%	-8%	-1%	-6%	-21%	i
COc1ccc(-n2cc(CN3C[C@@H](C)O[C@@H](C)C3)c(-c3cccc(F)c3)n2)cc1	-3%	-10%	-1%	?	-19%	i
c1ccc(-c2nnc3ccc(N4CCc5ccccc5C4)nn23)nc1	?	-2%[87.6 µM]	4%[70.6 µM]	71µM*	?	i
CCOc1ccccc1CN1CCC2(CCN(C(=O)C3CC3)CC2)Oc2ccccc21	5%	0%	16%	45µM*	25µM*	i
O=C(Cc1c[nH]c2ncc(-c3ccccc3)cc12)NC1CC1	-22%[87.6 µM]	-9%[87.6 µM]	?	?	89µM*	i
SMILES	SNCA expr inhib	SNCA viab count	hNpr1 antagonist	HEK cytotox	NIH3T3 tox	FLuc inh
CN(C)c1cccc(-c2cnc3[nH]cc(CC(=O)NCc4cccnc4)c3c2)c1	-24%[87.6 µM]	-7%[87.6 µM]	-10%[70.6 µM]	?	?	?
CC1(CNc2ccccc2)COc2ccc(C(=O)Nc3ccc4[nH]ccc4c3)cc2N1 (configuration not stated)	?	-24%[87.6 µM]	-28%[70.6 µM]	?	40µM*	10µM*
O=C(c1cc(-c2cccc(C(F)(F)F)c2)c2cccn2n1)N1CCCC1	-20%	-3%	.	45µM*	?	.
Oc1cc(-c2cccc(Cl)c2)cc2c1OCCN(c1cc(C3CC3)ncn1)C2	91%	-2%	-22%	?	?	i
CCCCOc1ccc(C(=O)N2CCC[C@H]2c2nc(-c3ccc(OC)c(OC)c3)no2)cc1	-10%	-17%	-21%	?	?	i
O=C(NC1CCCN(Cc2ccc(-c3cncnc3)cc2)C1)c1ccccn1 (configuration not stated)	-16%	4%[12.5 µM]	.	?	-4%	.
Cn1nc(-c2ccncc2)cc1NC(=O)C(C)(C)C	24%[87.6 µM]	1%[87.6 µM]	.	-13%[172 µM]	-34%[138 µM]	.
CNC(=O)C1CCCN(Cc2cccc(-c3ccc(F)cc3F)c2)C1 (configuration not stated)	8%[87.6 µM]	-15%[87.6 µM]	.	63µM*	?	.
O=C(NC1CCN(c2ccnc3ccnn23)CC1)c1ccc(Cl)cc1	7%	4%	.	45µM*	?	.
COc1ccccc1-c1cccc(CN2CCC(NC(=O)c3ccccc3)CC2)c1	2%	-4%	.	?	?	.
COc1cccc(C(=O)NC2CCN(c3nccc(Nc4ccc(C)cc4)n3)CC2)c1	?	?	.	?	40µM*	.
Cn1nc(C(=O)N2CCCN(c3cc(-c4ccccc4)[nH]n3)CC2)c2ccccc21	-10%	-5%	-2%	28µM*	?	i
CN1CCCN(S(=O)(=O)c2ccc(C(F)(F)F)cc2)c2ccccc21	-30%	-2%	-3%	40µM*	?	i
Cc1ccc(C(=O)N2CCC(c3nc(-c4ccccc4)no3)C2)s1 (configuration not stated)	43%	2%	?	?	?	?
O=C(NCCN1CCOCC1)c1ccc(-c2ccc(N3CCSCC3)nc2)cc1	23%	-1%	-14%	?	-7%	?
